Measured values published in the supplement of paper PMC12067093, “Discovery and optimisation of a covalent ligand for TRIM25 and its application to targeted protein ubiquitination” (Chemical Science, 2025).
Targets with the largest changes are over-represented here; the source holds about 21,000 in all.

Compound: CC1Cc2ccccc2N1C(=O)C1CCCN(C1)C(=O)CCl (mixture of isomers) [TRIM25 ligand 11 (diastereomer mixture)]
Test: probe-labelled cysteine peptide fold change vs DMSO (competition) (log2 fold change); higher = less target engagement (more negative = stronger competition)
Settings: THP-1, incubation time: 4 h
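Note: competitive chemoproteomic profiling in live THP-1 cells with an iodoacetamide desthiobiotin (IA-DTB) probe, comparing probe-labelled peptide intensities in compound-treated cells against DMSO-treated controls.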

Chain of UniProt Q9NZJ4 (Q9NZJ4 whole entry, looked up): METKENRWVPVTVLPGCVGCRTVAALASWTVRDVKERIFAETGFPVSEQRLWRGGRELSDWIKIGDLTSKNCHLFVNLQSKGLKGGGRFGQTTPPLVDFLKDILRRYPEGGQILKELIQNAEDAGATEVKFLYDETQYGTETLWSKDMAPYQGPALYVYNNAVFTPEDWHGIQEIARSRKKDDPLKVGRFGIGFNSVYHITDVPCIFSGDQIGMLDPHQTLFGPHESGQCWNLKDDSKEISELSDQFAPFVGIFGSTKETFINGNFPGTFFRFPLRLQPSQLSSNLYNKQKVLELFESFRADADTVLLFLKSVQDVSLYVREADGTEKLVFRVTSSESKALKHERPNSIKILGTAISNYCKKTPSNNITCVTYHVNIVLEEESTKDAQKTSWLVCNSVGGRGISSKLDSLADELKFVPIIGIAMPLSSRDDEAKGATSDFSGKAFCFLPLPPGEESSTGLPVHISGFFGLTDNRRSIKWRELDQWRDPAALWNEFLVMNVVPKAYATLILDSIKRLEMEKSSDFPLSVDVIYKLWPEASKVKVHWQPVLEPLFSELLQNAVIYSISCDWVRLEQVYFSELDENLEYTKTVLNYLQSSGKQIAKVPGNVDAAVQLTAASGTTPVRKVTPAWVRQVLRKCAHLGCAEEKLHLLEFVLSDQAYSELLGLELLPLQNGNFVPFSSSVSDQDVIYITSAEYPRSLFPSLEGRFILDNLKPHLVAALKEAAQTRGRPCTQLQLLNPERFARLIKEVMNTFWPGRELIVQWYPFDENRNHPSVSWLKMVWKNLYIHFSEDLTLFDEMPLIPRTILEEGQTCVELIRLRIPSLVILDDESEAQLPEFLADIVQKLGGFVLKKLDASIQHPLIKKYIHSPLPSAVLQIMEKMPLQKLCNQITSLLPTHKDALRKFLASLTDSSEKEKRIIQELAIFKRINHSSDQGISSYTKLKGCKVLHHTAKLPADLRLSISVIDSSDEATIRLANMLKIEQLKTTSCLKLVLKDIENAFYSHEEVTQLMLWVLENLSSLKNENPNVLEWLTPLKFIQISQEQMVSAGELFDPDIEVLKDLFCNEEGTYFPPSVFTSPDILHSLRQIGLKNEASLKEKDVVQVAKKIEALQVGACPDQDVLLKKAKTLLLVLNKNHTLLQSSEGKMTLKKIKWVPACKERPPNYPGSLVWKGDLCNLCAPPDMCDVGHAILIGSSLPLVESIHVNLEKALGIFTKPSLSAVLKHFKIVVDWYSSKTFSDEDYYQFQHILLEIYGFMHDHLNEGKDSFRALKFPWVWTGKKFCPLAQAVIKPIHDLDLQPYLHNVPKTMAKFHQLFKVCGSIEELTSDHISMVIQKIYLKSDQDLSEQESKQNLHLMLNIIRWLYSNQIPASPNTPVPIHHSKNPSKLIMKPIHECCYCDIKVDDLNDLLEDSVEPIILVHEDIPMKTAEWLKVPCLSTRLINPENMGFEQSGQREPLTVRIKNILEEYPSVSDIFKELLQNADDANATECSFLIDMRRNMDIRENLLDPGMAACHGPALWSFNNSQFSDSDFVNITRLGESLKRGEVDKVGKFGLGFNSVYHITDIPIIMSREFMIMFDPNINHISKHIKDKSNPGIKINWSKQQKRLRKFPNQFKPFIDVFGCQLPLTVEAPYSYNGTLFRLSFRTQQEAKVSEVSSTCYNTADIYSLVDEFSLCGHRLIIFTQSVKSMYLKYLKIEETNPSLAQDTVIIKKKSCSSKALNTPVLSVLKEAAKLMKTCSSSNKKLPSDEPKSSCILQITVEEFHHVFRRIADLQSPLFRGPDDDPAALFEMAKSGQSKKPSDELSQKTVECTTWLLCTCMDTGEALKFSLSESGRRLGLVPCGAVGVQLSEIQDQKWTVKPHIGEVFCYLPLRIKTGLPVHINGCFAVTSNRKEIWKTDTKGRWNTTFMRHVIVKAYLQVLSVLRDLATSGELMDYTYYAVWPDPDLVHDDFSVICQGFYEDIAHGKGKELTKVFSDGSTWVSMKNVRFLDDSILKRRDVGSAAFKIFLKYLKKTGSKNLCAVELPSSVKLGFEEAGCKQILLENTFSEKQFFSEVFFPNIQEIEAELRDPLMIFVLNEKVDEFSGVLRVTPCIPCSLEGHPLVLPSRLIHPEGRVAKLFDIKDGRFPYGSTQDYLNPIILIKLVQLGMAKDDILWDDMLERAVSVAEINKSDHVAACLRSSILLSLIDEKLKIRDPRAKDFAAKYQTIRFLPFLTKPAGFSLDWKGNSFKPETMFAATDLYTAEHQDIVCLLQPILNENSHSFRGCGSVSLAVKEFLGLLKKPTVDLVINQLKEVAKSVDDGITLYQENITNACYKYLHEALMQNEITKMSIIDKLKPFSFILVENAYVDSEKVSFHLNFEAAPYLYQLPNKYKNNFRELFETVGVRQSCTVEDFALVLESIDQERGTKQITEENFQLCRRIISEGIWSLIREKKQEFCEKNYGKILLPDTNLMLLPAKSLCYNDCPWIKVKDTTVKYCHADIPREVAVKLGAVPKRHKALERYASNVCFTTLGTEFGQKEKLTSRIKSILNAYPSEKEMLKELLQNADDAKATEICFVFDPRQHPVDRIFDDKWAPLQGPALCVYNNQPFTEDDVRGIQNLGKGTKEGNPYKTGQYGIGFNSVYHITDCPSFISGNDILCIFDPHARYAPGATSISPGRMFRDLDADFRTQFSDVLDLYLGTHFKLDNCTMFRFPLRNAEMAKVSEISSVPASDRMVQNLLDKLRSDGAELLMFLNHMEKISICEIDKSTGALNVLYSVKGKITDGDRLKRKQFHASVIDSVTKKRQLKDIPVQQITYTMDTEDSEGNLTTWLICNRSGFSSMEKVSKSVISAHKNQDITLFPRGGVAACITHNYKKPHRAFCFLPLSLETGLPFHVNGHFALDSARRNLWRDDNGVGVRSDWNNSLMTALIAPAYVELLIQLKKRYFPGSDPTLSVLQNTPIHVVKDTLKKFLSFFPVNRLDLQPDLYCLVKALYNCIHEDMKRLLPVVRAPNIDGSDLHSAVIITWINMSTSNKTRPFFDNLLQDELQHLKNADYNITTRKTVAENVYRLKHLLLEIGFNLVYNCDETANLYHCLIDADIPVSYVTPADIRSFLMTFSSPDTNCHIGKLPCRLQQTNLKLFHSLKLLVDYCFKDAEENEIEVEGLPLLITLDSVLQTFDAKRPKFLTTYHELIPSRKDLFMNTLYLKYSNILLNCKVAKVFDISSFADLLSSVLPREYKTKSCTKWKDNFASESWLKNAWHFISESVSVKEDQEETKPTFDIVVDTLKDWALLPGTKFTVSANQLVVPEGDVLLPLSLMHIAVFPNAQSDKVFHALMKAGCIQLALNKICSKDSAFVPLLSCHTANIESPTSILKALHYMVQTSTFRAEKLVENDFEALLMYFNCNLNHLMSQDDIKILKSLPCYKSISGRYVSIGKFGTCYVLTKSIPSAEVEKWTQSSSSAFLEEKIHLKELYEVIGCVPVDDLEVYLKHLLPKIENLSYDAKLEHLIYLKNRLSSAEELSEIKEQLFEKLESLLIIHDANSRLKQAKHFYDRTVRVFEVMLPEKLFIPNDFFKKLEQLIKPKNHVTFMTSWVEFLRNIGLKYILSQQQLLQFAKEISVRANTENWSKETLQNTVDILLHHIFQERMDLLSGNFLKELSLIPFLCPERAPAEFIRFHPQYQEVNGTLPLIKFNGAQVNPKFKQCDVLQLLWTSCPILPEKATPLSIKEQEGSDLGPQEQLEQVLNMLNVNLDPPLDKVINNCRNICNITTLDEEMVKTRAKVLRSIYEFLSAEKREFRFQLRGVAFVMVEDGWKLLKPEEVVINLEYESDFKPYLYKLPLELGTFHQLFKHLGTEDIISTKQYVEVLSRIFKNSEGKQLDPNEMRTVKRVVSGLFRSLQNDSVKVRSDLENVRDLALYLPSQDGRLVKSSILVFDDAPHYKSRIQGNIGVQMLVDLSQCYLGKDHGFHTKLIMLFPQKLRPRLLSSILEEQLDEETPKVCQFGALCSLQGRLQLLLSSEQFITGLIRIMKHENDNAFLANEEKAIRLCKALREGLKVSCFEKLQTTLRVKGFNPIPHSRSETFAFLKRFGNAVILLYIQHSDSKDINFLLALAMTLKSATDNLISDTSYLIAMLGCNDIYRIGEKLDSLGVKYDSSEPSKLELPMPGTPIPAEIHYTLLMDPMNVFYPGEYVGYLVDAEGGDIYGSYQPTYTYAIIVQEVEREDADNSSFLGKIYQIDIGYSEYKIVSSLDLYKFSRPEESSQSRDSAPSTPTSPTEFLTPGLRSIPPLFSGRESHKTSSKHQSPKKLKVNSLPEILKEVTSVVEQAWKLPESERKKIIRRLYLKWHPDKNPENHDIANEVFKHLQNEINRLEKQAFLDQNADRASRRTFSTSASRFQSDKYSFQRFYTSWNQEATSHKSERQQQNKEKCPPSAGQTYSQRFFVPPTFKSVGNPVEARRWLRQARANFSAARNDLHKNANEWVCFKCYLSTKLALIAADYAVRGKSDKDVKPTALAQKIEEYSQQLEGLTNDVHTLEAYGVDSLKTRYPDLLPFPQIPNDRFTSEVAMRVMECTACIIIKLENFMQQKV
Chain of UniProt P61619 (P61619 whole entry, looked up): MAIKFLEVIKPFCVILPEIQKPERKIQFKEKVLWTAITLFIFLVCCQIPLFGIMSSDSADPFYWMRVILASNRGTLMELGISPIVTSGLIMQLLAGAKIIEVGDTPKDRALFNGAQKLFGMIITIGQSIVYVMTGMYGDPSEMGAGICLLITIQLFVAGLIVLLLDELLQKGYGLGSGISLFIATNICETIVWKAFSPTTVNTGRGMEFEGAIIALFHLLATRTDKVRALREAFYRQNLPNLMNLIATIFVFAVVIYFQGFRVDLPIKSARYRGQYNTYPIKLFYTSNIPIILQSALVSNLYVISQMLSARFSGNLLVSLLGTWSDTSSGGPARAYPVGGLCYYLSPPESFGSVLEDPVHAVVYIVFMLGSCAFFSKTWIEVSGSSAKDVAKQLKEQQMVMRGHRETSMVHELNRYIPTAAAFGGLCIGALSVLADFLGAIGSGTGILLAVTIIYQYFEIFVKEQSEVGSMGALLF

Target	probe-labelled cysteine peptide fold change (10 µM)	probe-labelled cysteine peptide fold change (50 µM)
SETDB1_Q15047_385_RCEWIYR (UniProt Q15047)	0.156	0.176
RSBN1_Q5VWQ0_671_IQLCDNDIYFIPR (UniProt Q5VWQ0)	0.00486	0.13
SETX_Q7Z333_1398_AGSHTAQNSDIFVPESDRSDYNCTGGTEVLANSNR (UniProt Q7Z333)	-0.136	-0.652
SERBP1_Q8NC51_11_PGHLQEGFGCVVTNRFDQLFDDESDPFEVLK (UniProt Q8NC51)	-0.323	-0.648
SEC61A1_P61619_13_FLEVIKPFCVILPEIQKPERK (UniProt P61619)	-0.291	-0.191
SERPINF2_P08697_152_LCQDLGPGAFR (UniProt P08697)	0.591	0.7
RPS6KA1_Q15418_432_ETIGVGSYSECKR (UniProt Q15418)	0.185	-0.833
SEC63_Q9UGP8_490_EQSICAAEEQPAEDGQGETNK (UniProt Q9UGP8)	0.0683	-0.228
SACS_Q9NZJ4_3694_QCDVLQLLWTSCPILPEK (UniProt Q9NZJ4)	-0.00918	-0.0315
SNRPC_P09234_6_FYCDYCDTYLTHDSPSVR (UniProt P09234)	-0.122	-0.874
SLMAP_Q14BN4_120_KVTHGCIVSTIK (UniProt Q14BN4)	-0.0304	0.0755
RPS28_P62857_27_TGSQGQCTQVRVEFMDDTSR (UniProt P62857)	-0.718	-0.281
SEC13_P55735_77_GHEGPVWQVAWAHPMYGNILASCSYDR (UniProt P55735)	-0.107	-0.123
